# According to the supplement of paper PMC7801607:
# Tests used:
# CHO = assay: % viability of CHO cells (MTT); higher = less toxic; conditions: 48 h
# Outline: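 Percent viability of CHO cells, relative to untreated cells, was read colorimetrically by tetrazolium (MTT) assay. Cells were seeded at 10^6 cells/well and treated for 48 h with compound at 2 or 20 µM in fresh medium.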
# HepG2-A16-CD81 = assay: % inhibition of HepG2 viability (CellTiter-Glo); higher = more toxic; conditions: 5 µM
# [1] = test system: Plasmodium falciparum NF54 stage IV/V gametocytes; assay: % inhibition of gametocyte viability (PrestoBlue); higher = more inhibition; conditions: 48 h
# Outline: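 Stage IV/V NF54 gametocytes were exposed to compound at 1 or 5 µM for 48 h at 37 °C under stationary, hypoxic conditions, then read by PrestoBlue fluorescence at 612 nm. The percent inhibition of gametocyte viability was normalised to vehicle and kill controls from one run.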
# [2] = test system: Plasmodium falciparum NF54 asexual blood stage; assay: % inhibition of asexual blood stage proliferation (pLDH); higher = more inhibition; conditions: 72 h
# Outline: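 Ring-stage cultures of Plasmodium falciparum NF54 at 1% haematocrit and 2% parasitaemia were treated with compound at 2 or 20 µM in 96-well plates and kept for 72 h at 37 °C under 4% CO2, 3% O2 and 93% N2. Parasite survival was measured by the parasite lactate dehydrogenase assay, read colorimetrically at 620 nm. Percent inhibition of asexual proliferation was calculated relative to control wells, and the screen was carried out on two separate occasions.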
# [3] = test system: Plasmodium falciparum NF54 stage IV/V gametocytes; assay: % inhibition of gametocyte viability (ATP bioluminescence); higher = more inhibition; conditions: 24 h
# Outline: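 Stage IV/V NF54 gametocytes were enriched on density gradients and seeded at 30,000 per well in 96-well plates with compound at 1 or 5 µM. Plates were incubated for 24 h at 37 °C. ATP was measured with the Promega BacTiter Glo bioluminescence system. Percent inhibition of gametocyte viability was normalised to DMSO and kill controls from a single run.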
# [4] = test system: Plasmodium falciparum NF54 stage IV/V gametocytes; assay: % inhibition of gametocyte viability (luciferase reporter); higher = more inhibition; conditions: 48 h
# Outline: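 Percent inhibition was normalised to controls from a single run. Stage IV/V gametocytes of the NF54-Pfs16-GFP-Luc line, at 2% gametocytaemia and 2% haematocrit, were exposed to compound at 1 or 5 µM for 48 h at 37 °C under stationary, hypoxic conditions. Luminescence was then read from 30 µL lysate mixed with 30 µL Promega luciferin substrate on a GloMax-Multi+ reader with 10 s integration.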
# [5] = test system: Plasmodium berghei ANKA liver stage in HepG2-A16-CD81; assay: % inhibition of liver stage parasite viability (luciferase); higher = more inhibition; conditions: 5 µM; 48 h
# Procedure: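 Single-concentration screen of the MMV Pandemic Response Box. P. falciparum NF54 asexual blood stages: pLDH assay, 72 h at 37 °C, 2 and 20 µM, n=2. Stage IV/V gametocytes (NF54): luciferase reporter (NF54-Pfs16-GFP-Luc, 48 h), ATP bioluminescence (24 h) and PrestoBlue (48 h) at 1 and 5 µM, n=1. P. berghei liver stage (luciferase in HepG2-A16-CD81, 48 h post infection) at 5 µM, n=4. All normalised to DMSO and kill controls as % inhibition.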
# 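Throughout, for % inhibition of HepG2 viability (CellTiter-Glo): HepG2-A16-CD81 hepatoma cells plated as in the liver-stage assay but without sporozoites, with DMSO wells as negative and 25 µM puromycin as positive control.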
SMILES,% viability of CHO cells (CHO; 2 µM),% viability of CHO cells (CHO; 20 µM),% inhibition of HepG2 viability (HepG2-A16-CD81),% inhibition of gametocyte viability ([1]; 1 µM),% inhibition of gametocyte viability ([1]; 5 µM),% inhibition of asexual blood stage proliferation ([2]; 2 µM),% inhibition of asexual blood stage proliferation ([2]; 20 µM),% inhibition of gametocyte viability ([3]; 1 µM),% inhibition of gametocyte viability ([3]; 5 µM),% inhibition of gametocyte viability ([4]; 1 µM),% inhibition of gametocyte viability ([4]; 5 µM),% inhibition of liver stage parasite viability [5]
Cc1c(F)cccc1NC(=O)Nc1ccc(Cl)c(S(=O)(=O)[C@H]2CCCNC2)c1O,115%,118%,-8.8%,< 0%,< 0%,15.9%,41.5%,8.93%,< 0%,0.356%,< 0%,13.1%
C=C(C)[C@@H]1CC[C@]2(C(=O)O)CC[C@]3(C)[C@H](CC[C@@H]4[C@@]5(C)CC[C@H](O)C(C)(C)[C@@H]5CC[C@]43C)[C@@H]12,98.8%,111%,27.7%,26.9%,19.3%,36.2%,67.2%,12.2%,8.94%,3.4%,< 0%,57%
NC(=O)c1cnc2ccc(S(=O)(=O)c3ccccc3)cc2c1Nc1ccc(O)cc1,228%,58.1%,6.05%,< 0%,< 0%,29.7%,56.5%,< 0%,< 0%,< 0%,< 0%,53.1%
CN(C(=O)C1(c2ccc(Cl)cc2)CCC1)c1ccccc1,105%,102%,-4.47%,17.1%,17.3%,10.7%,59%,< 0%,< 0%,< 0%,1.35%,3.18%
Cn1c2ccccc2c(=O)c2c(O)cccc21,229%,55%,-9.48%,26.6%,21.6%,20.3%,11%,6.28%,< 0%,7.24%,< 0%,29.3%
C[Si]1(C)CCN(Cc2cc(-c3ccc(Cl)cc3)n(-c3ccc(Cl)cc3)n2)CC1,108%,71.6%,5.65%,28.8%,68.7%,57%,59.2%,3.88%,81%,3.92%,31.2%,33.3%
O=C(NCCN1CCCCC1)c1cccc(C(F)(F)F)c1,96.7%,-13%,1.19%,< 0%,< 0%,16.9%,78.6%,< 0%,2.48%,12.3%,< 0%,20.2%
C[C@@H](NC(=O)c1ccccc1-c1ccccc1)B(O)O,84%,94%,7.46%,10.1%,30.5%,-8.74%,-3.48%,3.08%,< 0%,< 0%,< 0%,19.8%
CC(=O)N1c2ccccc2NC2=C(C(=O)CC(C)(C)C2)C1c1ccc(OCc2ccccc2)cc1 (centres undefined),119%,85.5%,-5.09%,27.1%,24.2%,-13.1%,76.9%,1.11%,3.14%,9.92%,< 0%,27.4%
COc1ccc(OCc2ccc(COc3c(Cl)cccc3Cl)cc2)c(Cl)c1,99.5%,100%,-5.86%,< 0%,< 0%,21.2%,68.1%,4.45%,< 0%,< 0%,< 0%,33.2%
C[C@@H]1O[C@@H]1P(=O)(O)O,107%,72.6%,-3.69%,< 0%,36.1%,-0.28%,11.5%,< 0%,< 0%,< 0%,4.89%,-6.92%
COC(=O)Nc1nc2cc(S(=O)c3ccccc3)ccc2[nH]1 (centres undefined),118%,78%,12.1%,10.1%,11.8%,8.21%,7.99%,1.75%,< 0%,< 0%,< 0%,9.84%
Fc1ccc2c(/C=C/c3nnn[nH]3)c[nH]c2c1,80.4%,75%,2%,4.4%,18.3%,7.6%,10.8%,< 0%,< 0%,< 0%,4.42%,7.99%
CN1CCN(c2ccc3[nH]c(-c4ccc5[nH]c(-c6ccc(O)cc6)nc5c4)nc3c2)CC1,106%,115%,18.2%,< 0%,< 0%,82.9%,80.9%,< 0%,< 0%,< 0%,20.9%,-6.69%
CC(C)c1cc2c(cc1S(=O)(=O)O)[C@@]1(C)CCC[C@@](C)(C(=O)O)[C@@H]1CC2,93.3%,109%,3.51%,43.4%,12.4%,26%,89%,< 0%,< 0%,< 0%,< 0%,38.5%
Cc1ncc([N+](=O)[O-])n1CC(C)O (centres undefined),92.2%,87.1%,7.14%,7.95%,28.2%,42.5%,65.1%,4.81%,< 0%,8.84%,10%,13.9%
NC(=O)c1c(N)sc2c1CCCCC2,87%,32%,6.02%,< 0%,8.3%,4.8%,-4.48%,< 0%,< 0%,0.638%,1.6%,-7.51%
Cc1cc(C)n(O)c(=O)c1,108%,109%,-0.333%,< 0%,3.7%,-9.1%,4.56%,< 0%,3.75%,< 0%,< 0%,15.5%
COc1ccc2sc3c(c2c1)NC(C)CNC3=O (centres undefined),97.2%,115%,33.6%,< 0%,< 0%,38.3%,40.7%,< 0%,< 0%,0.316%,< 0%,-51.9%

SMILES,% viability of CHO cells (CHO; 2 µM),% viability of CHO cells (CHO; 20 µM),% inhibition of HepG2 viability (HepG2-A16-CD81),% inhibition of gametocyte viability ([1]; 1 µM),% inhibition of gametocyte viability ([1]; 5 µM),% inhibition of asexual blood stage proliferation ([2]; 2 µM),% inhibition of asexual blood stage proliferation ([2]; 20 µM),% inhibition of gametocyte viability ([3]; 1 µM),% inhibition of gametocyte viability ([3]; 5 µM),% inhibition of gametocyte viability ([4]; 1 µM),% inhibition of gametocyte viability ([4]; 5 µM),% inhibition of liver stage parasite viability [5]
CNC(=O)C1O[C@@H](n2cnc3c(NCc4cccc(I)c4)nc(Cl)nc32)[C@H](O)[C@@H]1O (some centres undefined),97.5%,132%,-10.3%,12.5%,24.1%,33.8%,63%,< 0%,< 0%,< 0%,< 0%,19.8%
Nc1nc(-c2ccccc2)nc2[nH]nc(Nc3ccc(C(F)(F)F)cc3)c12,80.5%,60.9%,-9.27%,15%,7.65%,20%,80.5%,< 0%,< 0%,< 0%,< 0%,53.1%
CC(C)Cn1c(=O)n(C)c(=O)c2c(-c3cncn3C)n(Cc3cccc4ccccc34)nc21,92.4%,102%,8.23%,3.5%,22.5%,85.2%,118%,< 0%,< 0%,11.4%,< 0%,-8.38%
O=C(O)COc1cccc2c1CC[C@](O)(COC(=O)N(c1ccccc1)c1ccccc1)C2,92.5%,105%,-9.51%,23.2%,25.8%,11.3%,-4.41%,< 0%,< 0%,1.62%,< 0%,13.6%
COc1cc(NCc2ccc3nc(N)nc(N)c3c2C)cc(OC)c1OC,109%,47.7%,17.2%,< 0%,< 0%,40.8%,88.6%,< 0%,< 0%,< 0%,< 0%,69.1%
CN(C)CC(=O)Nc1ccc2[nH]c(=O)c3ccccc3c2c1,97.8%,109%,-2.53%,< 0%,< 0%,24.3%,32.5%,11.1%,2.31%,< 0%,4.93%,9.83%
COc1ccc(NS(=O)(=O)c2ccc(Cl)s2)cn1,98%,100%,6.74%,< 0%,6.82%,22.6%,48.5%,< 0%,< 0%,4.39%,< 0%,-1.42%
COc1ccc(C(C)(C)C)cc1NC(=O)C(=O)c1ccc(OCCN2CCOCC2)c2ccccc12,97.6%,130%,1.14%,12.9%,26.4%,29.2%,23.5%,< 0%,< 0%,6.49%,< 0%,15.1%
O=C1NC(=S)N/C1=C\c1cc(Br)cc(Br)c1O,91.8%,63.5%,-2.5%,1.86%,< 0%,10.8%,17.1%,< 0%,< 0%,< 0%,< 0%,-2.17%
COc1nc2ccc(Br)cc2cc1[C@@H](c1ccccc1)[C@@](O)(CCN(C)C)c1cccc2ccccc12,107%,140%,-0.302%,< 0%,< 0%,82.9%,101%,< 0%,49.3%,14.4%,19.2%,31.1%
Fc1ccc2c(/C=C/c3cccnc3)c[nH]c2c1,107%,117%,0.955%,< 0%,6.61%,4.51%,61.2%,< 0%,< 0%,< 0%,< 0%,-23.8%
C=C(C)n1c(=O)n(Cc2ccccc2C)c2ccccc21,110%,56.8%,3.81%,4.81%,0.864%,16.6%,48.2%,< 0%,< 0%,< 0%,< 0%,19.1%
COc1c(NC(=O)[C@H]2CC[C@@H](COc3ccc([N+](=O)[O-])cc3)CC2)c(F)cc2c(=O)c(C(=O)O)cn(C3CC3)c12,104%,102%,-1.96%,< 0%,23%,8.56%,70%,0.404%,< 0%,< 0%,9%,46.8%
CC1=C(/C=C/C(C)=C/C=C/C(C)=C/C(=O)Nc2ccc(O)cc2)C(C)(C)CCC1,118%,102%,4.42%,< 0%,< 0%,33.3%,90%,< 0%,< 0%,< 0%,< 0%,13.4%
NC(=O)c1cnccn1,96%,75.7%,-2.12%,9.19%,38.1%,38.1%,70.3%,< 0%,< 0%,< 0%,14.8%,14.3%
Cc1cc(Nc2ccc(F)cc2)nc(SCc2nc3ccccc3[nH]2)n1,91.4%,101%,4.62%,19%,32.7%,-9.36%,-3.55%,1.25%,33.8%,< 0%,< 0%,25.6%
NC[C@H]1OB(O)c2c(OCCCO)cccc21,123%,109%,-3.46%,10.1%,< 0%,6.89%,18.5%,< 0%,< 0%,< 0%,2.44%,-16.7%
O=C(Nc1ncc(Cc2cccc3ccccc23)s1)C1CCCCC1,83.3%,53.3%,7.25%,16.9%,< 0%,22.6%,42.9%,< 0%,< 0%,< 0%,0.604%,-13.3%
